From article PMC4053984, “DNA binding specificities of the long zinc-finger recombination protein PRDM9” come the findings set out here.

The assay deals with PRDM9Cst (Mus musculus (CAST/EiJ)). The experiment in a line: competition EMSA; competition against biotin-labeled 75-bp Hlx1 B6 oligo; 10 mM Tris pH 7.5, 50 mM KCl, 1 mM DTT, 50 ng/ul poly(dI/dC), 0.05% NP-40, crude E. coli extract 3 ul in 20 ul; 1 h with unlabeled competitor, then 4 h with biotin-labeled 75-bp Hlx1; temperature not stated; high values mean tight binding. The conditions noted are these: tags: N-terminal His tag (pBAD/HisB); dsDNA, one strand shown.
Chain of PRDM9Cst (Mus musculus (CAST/EiJ)) (chain, as listed by the source): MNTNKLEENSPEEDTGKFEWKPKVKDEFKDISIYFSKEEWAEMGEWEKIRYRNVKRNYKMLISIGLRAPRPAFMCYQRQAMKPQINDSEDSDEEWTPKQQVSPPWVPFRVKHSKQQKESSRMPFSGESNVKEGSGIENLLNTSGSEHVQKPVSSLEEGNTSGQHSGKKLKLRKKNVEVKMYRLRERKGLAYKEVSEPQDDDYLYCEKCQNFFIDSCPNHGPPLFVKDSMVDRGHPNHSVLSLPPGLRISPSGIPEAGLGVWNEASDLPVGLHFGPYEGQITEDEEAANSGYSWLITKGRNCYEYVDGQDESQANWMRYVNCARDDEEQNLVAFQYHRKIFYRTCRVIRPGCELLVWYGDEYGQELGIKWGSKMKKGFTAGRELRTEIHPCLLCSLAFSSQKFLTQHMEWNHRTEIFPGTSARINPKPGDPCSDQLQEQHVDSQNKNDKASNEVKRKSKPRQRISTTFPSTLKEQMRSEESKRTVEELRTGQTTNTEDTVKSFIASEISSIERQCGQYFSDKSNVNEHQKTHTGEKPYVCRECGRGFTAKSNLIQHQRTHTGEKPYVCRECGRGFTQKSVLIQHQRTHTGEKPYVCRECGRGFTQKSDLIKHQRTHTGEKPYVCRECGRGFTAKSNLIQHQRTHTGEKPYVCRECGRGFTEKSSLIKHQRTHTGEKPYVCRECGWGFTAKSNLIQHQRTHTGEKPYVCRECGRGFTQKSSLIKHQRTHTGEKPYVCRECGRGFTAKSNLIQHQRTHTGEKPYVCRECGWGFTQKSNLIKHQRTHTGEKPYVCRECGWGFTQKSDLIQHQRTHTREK
Take ATAGTGTGCAGACTTGGACCCGGCCCTTTCTTT: the binding signal was -0.5 Bmut (0 = wild type, -1 = scrambled).
ATAGTGTGCAGACGTGGACCCTGCCCTTTCTTT: the binding signal was -0.4 Bmut (0 = wild type, -1 = scrambled).
The value for ATAGTGTGCAGACTTGGACCCTTCCCTTTCTTT was -0.3 Bmut (0 = wild type, -1 = scrambled); that for ATAGTGTGCAGACTTGTACCCTGCCCTTTCTTT was -0.8 Bmut (0 = wild type, -1 = scrambled).
The value for ATAGTGTGCAGACTTGGACCCTGCCCTTGCTTT was -0 Bmut (0 = wild type, -1 = scrambled).
The value for ATTGTGTGCAGACTTGGACCCTGCCCTTTCTTT was -0.1 Bmut (0 = wild type, -1 = scrambled); that for ATAGTGTGCAGACTTGGACCCTGCCCGTTCTTT was 0.1 Bmut (0 = wild type, -1 = scrambled); that for ATAGTGTGCAGACTTGGACACTGCCCTTTCTTT was -0 Bmut (0 = wild type, -1 = scrambled).
Turning to ATAGTGTGCAGGCTTGGACCCTGCCCTTTCTTT, the binding signal is -0.1 Bmut (0 = wild type, -1 = scrambled).
The value for ATAGTGTGCAGACTTGGACCCTGCCTTTTCTTT was 0.15 Bmut (0 = wild type, -1 = scrambled); that for ATAGTGTGCAGACTTGGACCCTGCCCTTTCTCT was 0.13 Bmut (0 = wild type, -1 = scrambled); that for AAAGTGTGCAGACTTGGACCCTGCCCTTTCTTT was 0 Bmut (0 = wild type, -1 = scrambled).
The value for ATAGTGTGCAGACTTTGACCCTGCCCTTTCTTT was 0 Bmut (0 = wild type, -1 = scrambled); that for ATAGTGTGCAGACTTGGACCCTGCCCTTTCTAT was 0.15 Bmut (0 = wild type, -1 = scrambled); that for ATAGTGTGCAGACTTGGACCCTGCCCTTTCCTT was 0.12 Bmut (0 = wild type, -1 = scrambled).
The value for ATAGTGTGCAGACCTGGACCCTGCCCTTTCTTT was 0 Bmut (0 = wild type, -1 = scrambled).
On to ATAGTGTGCAGACTTGGACCCTGCCCTGTCTTT, for which the binding signal was 0.01 Bmut (0 = wild type, -1 = scrambled).
The value for ACAGTGTGCAGACTTGGACCCTGCCCTTTCTTT was -0.1 Bmut (0 = wild type, -1 = scrambled).
In the case of ATAGTGTGCAGACTTGGACCCTGCCCTTTCTTG, the binding signal was 0.09 Bmut (0 = wild type, -1 = scrambled).
Consider ATAGTGTGTAGACTTGGACCCTGCCCTTTCTTT, for which the binding signal was 0 Bmut (0 = wild type, -1 = scrambled).
Turning to ATAGTGTGCAGACTTGGACCCTCCCCTTTCTTT, the binding signal was -0.1 Bmut (0 = wild type, -1 = scrambled).
The value for ATAGTGTGCAGACTAGGACCCTGCCCTTTCTTT was 0 Bmut (0 = wild type, -1 = scrambled).
Take ATAGTGTGCAGACTTGGAGCCTGCCCTTTCTTT: the binding signal is -0.5 Bmut (0 = wild type, -1 = scrambled).
The value for ATAGTGTGCAGACTTGGACCCTGCCCTTTCGTT was 0.12 Bmut (0 = wild type, -1 = scrambled).
The value for ATAGTGTGCAGACTTGGACCCTACCCTTTCTTT was 0.1 Bmut (0 = wild type, -1 = scrambled).
The value for ATAGTGTGCACACTTGGACCCTGCCCTTTCTTT was -0.2 Bmut (0 = wild type, -1 = scrambled).
As to ATAGTGTGCAGACTTGGACCCTGCTCTTTCTTT, the binding signal was -0.2 Bmut (0 = wild type, -1 = scrambled).
With ATAGTGTGCAGACATGGACCCTGCCCTTTCTTT, the binding signal was -0.7 Bmut (0 = wild type, -1 = scrambled).
As to ATAGTGTGCAGACTTGGTCCCTGCCCTTTCTTT, the binding signal is 0.1 Bmut (0 = wild type, -1 = scrambled).
The value for ATAGTGTGCAGACTTGGACCCTGCCCTTTCTTT was 0 Bmut (0 = wild type, -1 = scrambled); that for ATAGTGTACAGACTTGGACCCTGCCCTTTCTTT was 0.1 Bmut (0 = wild type, -1 = scrambled).
